PubChem BioAssay
For part of these data: Results with a measured potency or affinity are listed apart. Calls of active or inactive are those of the source.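 Rule for the calls, unless noted: active = calcium signal cut by more than 3 SD below the full-agonist control yet still positive, in both repeats and the earlier primary screen; inactive = the rest.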

Tests used:
[1] = system: TRPC4 beta (transient receptor potential cation channel C4), mouse; assay: TRPC4 cation channel opening, retest – cell-based, Fluo4 calcium, HEK293 TRPC4beta/mu-opioid, duplicates, 10 µM, confirmation (AID 2426;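 active = fluorescence ratio normalized to control raised more than 50% in primary screen plus both repeat runs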;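 for activation: percent rise of integrated ratio over buffer wells lacking compound which define 0%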); settings: Fluo4 calcium fluorescence, at 10 µM; hits give high values
[2] = system: transient receptor potential cation channel C4 beta (TRPC4), mouse; assay: TRPC4 cation channel opening, second retest – cell-based, second round, Fluo4, HEK293 TRPC4beta/mu-opioid, 1 µM, confirmation (AID 2461;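 active = primary screen active and over 50% activation in each of two duplicate runs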;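 for activation: 0% = wells without test compound as baseline of integrated fluorescence ratio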); settings: Fluo4 calcium fluorescence, at 1 µM; hits give high values
[3] = system: TRPC4 (transient receptor potential cation channel C4 beta), mouse; assay: potentiation of DAMGO EC20 TRPC4 response – cell-based, second round, Fluo-4, HEK293 TRPC4beta/mu-opioid, 1 µM, confirmation (AID 2554;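 active = primary screen hit whose fluorescence ratio, in both repeats, exceeds the weak agonist control mean by 3 SD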); settings: DAMGO EC20, Fluo-4 calcium flux, at 1 µM; hits give high values
[4] = system: TRPC4 beta (transient receptor potential cation channel C4), mouse; assay: potentiation of DAMGO EC20 TRPC4 response – cell-based, Fluo-4, HEK293 TRPC4beta/mu-opioid, confirmation (AID 2555;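 active = primary screen hit whose calcium fluorescence ratio, in both repeats, exceeds the weak agonist control mean by 3 SD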); settings: DAMGO EC20, Fluo-4 calcium flux, at 10 µM; hits give high values
[5] = biological target: Short transient receptor potential channel 4 (Mus musculus) (UniProt Q9QUQ5); assay: blockers of DAMGO-evoked TRPC4 calcium flux – cell-based, Fluo4, HEK293 TRPC4beta/mu-opioid, confirmation (AID 2636); settings: at 10 µM; hits give high values
Sequence of Short transient receptor potential channel 4 (Mus musculus) (Q9QUQ5 whole entry, looked up): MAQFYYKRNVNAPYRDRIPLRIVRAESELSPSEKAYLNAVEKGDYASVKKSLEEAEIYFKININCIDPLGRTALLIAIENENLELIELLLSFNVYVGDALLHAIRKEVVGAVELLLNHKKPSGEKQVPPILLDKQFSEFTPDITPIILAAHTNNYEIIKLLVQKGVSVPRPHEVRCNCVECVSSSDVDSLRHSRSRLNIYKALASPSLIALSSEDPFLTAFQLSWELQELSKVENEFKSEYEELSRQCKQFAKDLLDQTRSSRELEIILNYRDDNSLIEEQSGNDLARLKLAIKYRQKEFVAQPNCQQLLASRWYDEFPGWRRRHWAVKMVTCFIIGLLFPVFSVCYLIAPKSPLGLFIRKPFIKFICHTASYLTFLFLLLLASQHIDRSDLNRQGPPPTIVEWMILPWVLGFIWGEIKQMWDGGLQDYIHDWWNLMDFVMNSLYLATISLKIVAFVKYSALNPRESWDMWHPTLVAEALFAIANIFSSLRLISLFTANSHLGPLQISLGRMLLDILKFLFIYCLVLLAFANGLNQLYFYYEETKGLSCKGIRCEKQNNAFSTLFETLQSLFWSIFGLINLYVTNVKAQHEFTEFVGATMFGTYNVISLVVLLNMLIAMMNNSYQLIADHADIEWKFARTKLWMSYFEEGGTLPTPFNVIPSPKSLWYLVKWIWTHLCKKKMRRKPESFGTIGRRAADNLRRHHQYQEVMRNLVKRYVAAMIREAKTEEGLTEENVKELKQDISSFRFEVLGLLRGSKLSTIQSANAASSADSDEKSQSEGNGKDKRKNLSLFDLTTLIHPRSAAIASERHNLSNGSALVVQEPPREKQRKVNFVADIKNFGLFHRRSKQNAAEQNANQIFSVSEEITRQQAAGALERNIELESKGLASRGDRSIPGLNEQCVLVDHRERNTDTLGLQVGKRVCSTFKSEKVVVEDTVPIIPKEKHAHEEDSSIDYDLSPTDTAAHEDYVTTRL

[6] = biological target: Short transient receptor potential channel 4 (Mus musculus) (UniProt Q9QUQ5); assay: blockers of DAMGO-evoked TRPC4 calcium flux – cell-based, second round, Fluo4, HEK293 TRPC4beta/mu-opioid, 1 µM, confirmation (AID 2637;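 active = calcium signal ratio cut to more than 3 SD under the fully stimulated control mean yet still positive, in both repeats and the primary screen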); settings: at 1 µM; hits give high values
[7] = biological target: Short transient receptor potential channel 4 (Mus musculus) (UniProt Q9QUQ5); assay: potentiation of DAMGO-evoked TRPC4 calcium signal – cell-based, HEK293 TRPC4/mu-opioid, Fluo-4 calcium, EC20 DAMGO, dose response (AID 434941;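 active = earlier screen potentiator hit that boosts the TRPC4 ion channel at some dose, with a dose response; inactive = no potentiation, no dose response, or not a prior hit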;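 note: calcium entry triggered by an EC20 dose of DAMGO at the co-expressed mu-opioid receptor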); settings: HEK293 TRPC4/mu-opioid cells, Fluo-4 calcium fluorescence; series mostly up to 20 µM
[8] = biological target: Short transient receptor potential channel 4 (Mus musculus) (UniProt Q9QUQ5); assay: block of DAMGO-driven TRPC4 calcium entry – cell-based, HEK293 TRPC4/mu-opioid, Fluo-4 calcium, dose response (AID 434942;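 active = primary screen inhibitor hit that blocks the TRPC4 channel at some tested dose, yielding a dose curve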); settings: HEK293 TRPC4/mu-opioid cells, DAMGO-evoked Fluo-4 calcium ratio; series mostly up to 20 µM
[9] = biological target: Short transient receptor potential channel 6 (Mus musculus) (UniProt Q61143); assay: TRPC6 blockade by TRPC4 inhibitor hits – cell-based, HEK293, membrane potential dye, duplicate, selectivity assay for TRPC4 inhibitor project, confirmation (AID 434948;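 active = active in primary screen and both duplicates, each dropping signal beyond three positive-control SD with fluorescence still positive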); settings: HEK293 TRPC6, membrane potential dye fluorescence, at 10 µM, stimulated with maximal-effect acetylcholine; hits give high values
Sequence of Short transient receptor potential channel 6 (Mus musculus) (Q61143 whole entry, looked up): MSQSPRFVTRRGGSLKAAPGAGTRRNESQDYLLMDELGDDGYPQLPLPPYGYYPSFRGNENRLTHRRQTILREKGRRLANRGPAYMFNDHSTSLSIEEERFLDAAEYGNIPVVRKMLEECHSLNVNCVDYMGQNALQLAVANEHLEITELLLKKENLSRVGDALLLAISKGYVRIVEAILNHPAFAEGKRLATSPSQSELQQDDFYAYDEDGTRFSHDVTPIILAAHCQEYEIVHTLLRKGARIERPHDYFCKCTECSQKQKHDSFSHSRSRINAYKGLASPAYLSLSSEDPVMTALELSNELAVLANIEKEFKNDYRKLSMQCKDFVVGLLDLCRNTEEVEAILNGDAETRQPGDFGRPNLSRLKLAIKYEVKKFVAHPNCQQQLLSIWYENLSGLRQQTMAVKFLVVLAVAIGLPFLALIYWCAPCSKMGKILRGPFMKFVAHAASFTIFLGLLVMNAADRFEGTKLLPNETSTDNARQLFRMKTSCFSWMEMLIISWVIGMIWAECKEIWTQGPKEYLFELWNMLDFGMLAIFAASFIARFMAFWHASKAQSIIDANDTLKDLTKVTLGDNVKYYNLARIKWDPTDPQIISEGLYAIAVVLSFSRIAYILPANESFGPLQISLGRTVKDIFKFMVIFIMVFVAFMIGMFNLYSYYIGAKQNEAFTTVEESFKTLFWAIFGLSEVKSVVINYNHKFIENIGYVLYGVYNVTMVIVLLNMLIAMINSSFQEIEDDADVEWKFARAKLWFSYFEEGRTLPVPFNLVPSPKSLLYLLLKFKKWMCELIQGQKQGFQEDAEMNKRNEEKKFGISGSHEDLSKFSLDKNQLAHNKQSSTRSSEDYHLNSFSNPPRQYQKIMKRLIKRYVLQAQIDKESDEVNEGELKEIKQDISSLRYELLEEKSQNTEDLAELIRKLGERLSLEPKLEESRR

[10] = biological target: Short transient receptor potential channel 6 (Mus musculus) (UniProt Q61143); assay: TRPC6 opening by TRPC4 activator hits – cell-based, HEK293, membrane potential dye, duplicate, selectivity assay for TRPC4 activator project, confirmation (AID 434950;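 active = membrane potential signal rise above negative control mean plus 3 SD in both duplicates, also active in the earlier TRPC4 screen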;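 for activation: 0% = buffer only wells and 100% = acetylcholine maximal-effect wells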); settings: HEK293 TRPC6, membrane potential fluorescence, at 10 µM; activation: hits give high values; outcome: activation
[11] = biological target: Short transient receptor potential channel 6 (Mus musculus) (UniProt Q61143); assay: positive modulators of mouse TRPC6 channel – HEK293 cells, membrane potential dye, duplicate, selectivity assay for TRPC4 potentiator project, confirmation (AID 434952;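 active = compound raising the membrane signal above positive-control mean plus 3 SD in both repeats, and a primary screen hit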); settings: HEK293 TRPC6, membrane potential dye fluorescence, at 10 µM, maximal acetylcholine added after compound; hits give high values
[12] = biological target: Short transient receptor potential channel 4 (Mus musculus) (UniProt Q9QUQ5); assay: calcium flux activators in TRPC4/5HT1a cells, counter-screen for TRPC4 activator project, cell-based, second counter screen, HEK293 TRPC4/5HT1a, Fluo-4 (AID 434977;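 active = calcium signal rise above buffer-control mean plus 5 SD in both duplicates, and also a hit in the primary screen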;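 for activation: plate controls were assay buffer for no effect and maximal serotonin response for full effect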); settings: Fluo-4 calcium flux, at 10 µM; hits give high values
[13] = serotonin-gated TRPC4 signal block – cell-based, second counter screen, HEK293 TRPC4/5HT1a, Fluo-4, counter-screen for TRPC4 inhibitor project, confirmation (AID 434978;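 active = primary screen active whose calcium signal fell more than 3 SD beyond the full-serotonin control mean in both duplicate plates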;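 note: serotonin given first at submaximal then at maximal dose after compound preincubation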); settings: Fluo-4 calcium flux, at 10 µM, serotonin added to trigger calcium flux; hits give high values
[14] = system: TRPC4 (mouse), co-expressed with 5HT1a in HEK293; assay: enhancement of serotonin-evoked TRPC4 response – cell-based, second counter screen, HEK293 TRPC4/5HT1a, Fluo-4, counter-screen for TRPC4 potentiator project, confirmation (AID 434979;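 active = signal rise over 3 SD above mean of control wells given weak agonist, in both repeats and first screen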); settings: Fluo-4 calcium flux, at 10 µM, serotonin added at its EC20 dose; hits give high values
[15] = nonspecific calcium rise without TRPC4 – cell-based, HEK293 mu-opioid receptor line, counter-screen for TRPC4 activator project, confirmation (AID 449723;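 active = hit in primary screen, with calcium signal over 5 SD above buffer well mean in both duplicates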;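 note: counter screen cells carry the mu-opioid receptor alone and lack TRPC4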); settings: HEK293 mu-opioid cells, Fluo-4 calcium fluorescence, at 10 µM; hits give high values
[16] = nonspecific potentiation of DAMGO calcium response – cell-based, HEK293 mu-opioid receptor line, counter-screen for TRPC4 allosteric potentiator project, confirmation (AID 449724;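 active = calcium signal rise more than 3 SD above the low-dose agonist control mean, in both duplicate plates and the primary screen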); settings: HEK293 mu-opioid receptor cells, Fluo-4 calcium flux, at 10 µM, compound added before EC20 DAMGO stimulus; hits give high values

FC(F)(F)c1cnc(N2CCCN(C(=S)Nc3ccccc3)CC2)c(Cl)c1
inactive: outcome [3] | outcome [4] | outcome [5] | outcome [6] | outcome [7] | outcome [8] | outcome [9] | outcome [10] | outcome [11] | outcome [13] | outcome [14] | outcome [15] | outcome [16]
active: activation [1] 208% | activation [2] 62% | activation [12] 84.8%

CN(C)C(CNC(=S)Nc1ccccc1)c1cccnc1 (stereo not given)
inactive: outcome [3] | outcome [4] | outcome [5] | outcome [6] | outcome [7] | outcome [8] | outcome [9] | outcome [11] | outcome [12] | outcome [13] | outcome [14] | outcome [15] | outcome [16]
active: activation [1] 76% | activation [2] 82% | activation [10] 36%

CCN1CCN(c2c(S(=O)(=O)c3ccc(C)c(C)c3)cnc3ccc(F)cc23)CC1
inactive: outcome [2] | outcome [3] | outcome [4] | outcome [5] | outcome [6] | outcome [7] | outcome [8] | outcome [9] | outcome [11] | outcome [12] | outcome [13] | outcome [14] | outcome [15] | outcome [16]
active: activation [1] 106% | activation [10] 50%

NCCSc1c(-c2ccc(Cl)cc2)[nH]c2ccccc12
active: activation [1] 116% | activation [12] 8.63% | activation [15] 19.5%
inactive: outcome [2] | outcome [3] | outcome [4] | outcome [5] | outcome [6] | outcome [7] | outcome [8] | outcome [9] | outcome [10] | outcome [11] | outcome [13] | outcome [14] | outcome [16]

Cc1ccccc1N(CC(=O)N/N=C/c1ccc(F)cc1)C(=O)c1ccccc1
inactive: outcome [1] | outcome [2] | outcome [3] | outcome [4] | outcome [5] | outcome [6] | outcome [7] | outcome [8] | outcome [9] | outcome [10] | outcome [11] | outcome [12] | outcome [13] | outcome [14] | outcome [15] | outcome [16]

CCCN(CCC)CCCNc1ccc2nnc(-c3ccc(F)cc3)n2n1
active: activation [1] 92% | activation [12] 41.2%
inactive: outcome [2] | outcome [3] | outcome [4] | outcome [5] | outcome [6] | outcome [7] | outcome [8] | outcome [9] | outcome [10] | outcome [11] | outcome [13] | outcome [14] | outcome [15] | outcome [16]

Cc1cccc(NC(=S)NCC(c2cccnc2)N(C)C)c1C (stereo not given)
active: activation [1] 82% | activation [2] 106%
inactive: outcome [3] | outcome [4] | outcome [5] | outcome [6] | outcome [7] | outcome [8] | outcome [9] | outcome [10] | outcome [11] | outcome [12] | outcome [13] | outcome [14] | outcome [15] | outcome [16]

Fc1ccc(C2CCNCC2COc2ccc3c(c2)OCO3)cc1 (stereo not given)
inactive: outcome [2] | outcome [3] | outcome [4] | outcome [5] | outcome [6] | outcome [7] | outcome [8] | outcome [9] | outcome [10] | outcome [11] | outcome [13] | outcome [14] | outcome [16]
active: activation [1] 202% | activation [12] 26.8% | activation [15] 15.8%

Cc1ccccc1C(=O)NNC(=S)NC(=O)c1ccccc1
active: activation [1] 215% | activation [10] 43.5% | activation [12] 121% | activation [15] 72.9%
inactive: outcome [2] | outcome [3] | outcome [4] | outcome [5] | outcome [6] | outcome [7] | outcome [8] | outcome [9] | outcome [11] | outcome [13] | outcome [14] | outcome [16]

CCn1c(N2CCN(Cc3ccc([N+](=O)[O-])cc3)CC2)nc2ccccc21
active: activation [1] 100% | activation [2] 83% | activation [12] 22% | potentiation [14] 18.3%
inactive: outcome [3] | outcome [4] | outcome [5] | outcome [6] | outcome [7] | outcome [8] | outcome [9] | outcome [10] | outcome [11] | outcome [13] | outcome [15] | outcome [16]

O=C(NCc1cccnc1)C1CCCN(Cc2cnn(-c3ccccc3)c2-n2cccc2)C1 (stereo not given)
inactive: outcome [2] | outcome [3] | outcome [4] | outcome [5] | outcome [6] | outcome [7] | outcome [8] | outcome [9] | outcome [11] | outcome [13] | outcome [14] | outcome [15] | outcome [16]
active: activation [1] 83% | activation [10] 46% | activation [12] 16.2%

CC1CC(C)CN(CCCNC(=O)c2nn(C)c3c2CS(=O)(=O)c2ccccc2-3)C1 (stereo not given)
inactive: outcome [3] | outcome [4] | outcome [5] | outcome [6] | outcome [7] | outcome [8] | outcome [9] | outcome [11] | outcome [13] | outcome [14] | outcome [15] | outcome [16]
active: activation [1] 112% | activation [2] 72% | activation [10] 40.5% | activation [12] 43.2%

Cc1cc(Cl)cc(C)c1OCCCCn1ccnc1
active: activation [1] 98% | activation [10] 42.5% | activation [12] 36.8%
inactive: outcome [2] | outcome [3] | outcome [4] | outcome [5] | outcome [6] | outcome [7] | outcome [8] | outcome [9] | outcome [11] | outcome [13] | outcome [14] | outcome [15] | outcome [16]

Cc1nc(NCC(c2ccccc2)N(C)C)c2c(C)c(C)sc2n1 (stereo not given)
inactive: outcome [3] | outcome [4] | outcome [5] | outcome [6] | outcome [7] | outcome [8] | outcome [9] | outcome [10] | outcome [11] | outcome [13] | outcome [14] | outcome [15] | outcome [16]
active: activation [1] 204% | activation [2] 78% | activation [12] 27.8%

O=C(C1CCCN(Cc2ccccc2F)C1)N1CCc2ccccc2C1 (stereo not given)
active: activation [1] 96% | activation [2] 98% | activation [10] 56.5% | activation [12] 40.5%
inactive: outcome [3] | outcome [4] | outcome [5] | outcome [6] | outcome [7] | outcome [8] | outcome [9] | outcome [11] | outcome [13] | outcome [14] | outcome [15] | outcome [16]
